From PubChem BioAssay (Tox21)
Records with an inconclusive call do not appear. Calls of active or inactive are those of the source. Unless noted, the call rests on the fitted dose curve; in most records, active means well fitted curve in the direction sought with a large enough effect in the repeat runs; inconclusive means weak or mixed curves; inactive means no such curve, though single readings can be large; an effect the other way counts as inactive or inconclusive.

Columns and labels:
[1] = qHTS assay to identify small molecule antagonists of the androgen receptor (AR) signaling pathway using the MDA cell line - cell viability counter screen (AID 743041; further: nearly all actives have a fitted effect of over 45% in size)
In short: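 MDA-kb2 AR-luc human breast carcinoma cells (MMTV-luciferase, AR/GR responsive) were treated with compounds plus R1881 agonist for 16 h at 37 °C. Viability was read as CellTiter-Fluor fluorescence in the same wells as the reporter assay.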

[2] = molecular target: Androgen receptor (Homo sapiens) (UniProt P10275); experiment: qHTS assay to identify small molecule antagonists of the androgen receptor (AR) signaling pathway using the MDA cell line (AID 743042; further: nearly all actives have a fitted effect of over 55% in size)
In short: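 MDA-kb2 cells (human breast carcinoma, stably carrying an MMTV-luciferase reporter responsive to AR and GR) were plated at 3,000 cells/well and preincubated 5 hr at 37C, then given compound plus R1881 agonist for 16 h. ONE-Glo luminescence was read.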

[3] = qHTS assay to identify small molecule antagonists of the thyroid receptor (TR) signaling pathway - cell viability counter screen (AID 743064); further: nearly all actives have a fitted effect of over 50% in size
In short: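 Rat GH3 pituitary tumor cells stably expressing two TR response elements driving luciferase were plated, rested 4 h, then dosed with library compounds and T3 (1 nM final). After 23.5 h at 37 °C, CellTiter-Fluor was added for 30 min and fluorescence recorded.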

[4] = tested on: thyroid hormone receptor (rat, GH3 cells); experiment: qHTS assay to identify small molecule agonists of the thyroid receptor (TR) signaling pathway (AID 743066; calls by dose curve)
[5] = molecular target: Estrogen receptor (Homo sapiens) (UniProt P03372); experiment: qHTS assay to identify small molecule antagonists of the estrogen receptor alpha (ER-alpha) signaling pathway (AID 743069; active means well fitted curve in the direction sought with a large enough effect in the signal ratio in the repeat runs, not every such curve was filed as active; the % refers to the signal ratio)
In short: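 HEK293 cells stably carrying an ER-alpha-UAS-bla beta-lactamase reporter were pre-cultured overnight in 2% charcoal-stripped FBS medium. Test compounds in DMSO were added together with 17beta-estradiol for 18 hr at 37C. Read-out was fluorescence after 2 hr with LiveBLAzer B/G FRET substrate at room temperature.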

[6] = qHTS assay to identify small molecule antagonists of the estrogen receptor alpha (ER-alpha) signaling pathway - cell viability counter screen (AID 743074; calls by dose curve; further: nearly all actives have a fitted effect of over 45% in size)
[7] = molecular target: Estrogen receptor (Homo sapiens) (UniProt P03372); experiment: qHTS assay to identify small molecule agonists of the estrogen receptor alpha (ER-alpha) signaling pathway (AID 743075; calls by dose curve)
[8] = molecular target: Estrogen receptor (Homo sapiens) (UniProt P03372); experiment: qHTS assay to identify small molecule agonists of the estrogen receptor alpha (ER-alpha) signaling pathway using the BG1 cell line (AID 743079); further: nearly all actives have a fitted effect of over 20% in size
[9] = qHTS assay to identify small molecule antagonists of the estrogen receptor alpha (ER-alpha) signaling pathway using the BG1 cell line (AID 743080; calls by dose curve; further: series mostly up to about 70 µM; nearly all actives have a fitted effect of over 25% in size)
In short: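 Antagonist mode: compounds in DMSO were pinned onto BG1-Luc-4E2 cells alongside 17beta-estradiol agonist, incubated 21.5 h, and ERE-driven luciferase measured with ONE-Glo. Cytotoxicity was multiplexed using CellTiter-Fluor fluorescence.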

[10] = qHTS assay to identify small molecule antagonists of the estrogen receptor alpha (ER-alpha) signaling pathway using the BG1 cell line - cell viability counter screen (AID 743081);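 further: compound given together with 17beta-estradiol as the ER stimulus; series mostly up to about 70 µM; nearly all actives have a fitted effect of over 45% in size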
Aromatase (Homo sapiens) = Aromatase (Homo sapiens) (UniProt P11511); experiment: qHTS assay to identify aromatase inhibitors (AID 743083); further: series mostly up to about 70 µM; nearly all actives have a fitted effect of over 55% in size
[11] = qHTS assay to identify aromatase inhibitors - cell viability counter screen (AID 743084);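 further: cells stimulated with testosterone during compound exposure; nearly all actives have a fitted effect of over 55% in size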
[12] = molecular target: Aryl hydrocarbon receptor (Homo sapiens) (UniProt P35869); experiment: qHTS assay to identify small molecule that activate the aryl hydrocarbon receptor (AhR) signaling pathway (AID 743085);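 further: HG2L7.5c1 human HepG2 liver cells with stably integrated DRE-driven firefly reporter; series mostly up to about 70 µM; nearly all actives have a fitted effect of over 15% in size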
In short: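 Compounds were tested in HepG2 hepatocellular carcinoma cells harbouring a stably integrated luciferase gene under control of 20 DREs. Increased reporter signal after 24 h treatment at 37C was taken as AhR activation.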

[13] = qHTS assay to identify small molecule that activate the aryl hydrocarbon receptor (AhR) signaling pathway - cell viability counter screen (AID 743086);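 further: HepG2 liver cells carrying the AhR DRE luciferase reporter; series mostly up to about 70 µM; nearly all actives have a fitted effect of over 45% in size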
In short: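 HepG2-AhR-luc (HG2L7.5c1) cells, 4000/well, were preincubated 5 h at 37C, exposed to compound in qHTS format for 24 hr at 37C, then given CellTiter-Fluor for 30 min; viability was read as fluorescence in the reporter wells.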

[14] = molecular target: Peroxisome proliferator-activated receptor gamma (Homo sapiens) (UniProt P37231); experiment: qHTS assay to identify small molecule agonists of the peroxisome proliferator-activated receptor gamma (PPARg) signaling pathway (AID 743094; active means well fitted activation curve with a large enough effect in the signal ratio in the repeat runs, not every such curve was filed as active; the % refers to the signal ratio)
In short: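 GeneBLAzer PPARg UAS-bla HEK293H cells carrying a stably integrated beta-lactamase reporter were pre-incubated 5 h at 37C, then exposed to compounds in DMSO for 17 h at 37C; LiveBLAzer B/G FRET substrate was added for 1 h at room temperature and fluorescence read.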

[15] = qHTS assay to identify small molecule antagonists of the estrogen related receptor (ERR) signaling pathway - cell viability counter screen (AID 1224818);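 further: series mostly up to about 46 µM; viability measured after 17.5 h of compound exposure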
In short: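 ERR reporter cells plated 6 h at 37 C/5% CO2, then compounds in DMSO pin-transferred and incubated 17.5 h at 37 C. Viability read as CellTiter-Fluor fluorescence after 30 min at 37 C.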

[16] = qHTS assay to identify small molecule antagonists of the estrogen related receptor (ERR) signaling pathway (AID 1224819;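 further: luminescence from an ERR-driven luciferase reporter measured with One-Glo reagent; series mostly up to about 46 µM; nearly all actives have a fitted effect of over 50% in size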)
In short: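 ERR reporter cells were plated at 2,000 cells/well and left 6 h at 37 C/5% CO2 before pin-tool transfer of compounds in DMSO. After 18 h at 37 C, One-Glo was added and luminescence was read 30 min later at room temperature.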

[17] = qHTS assay to identify small molecule agonists of the estrogen related receptor (ERR) signaling pathway (AID 1224820)
In short: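 Quantitative HTS of the LOPAC library used NTP ERR reporter cells treated 18 h at 37 C. Signal is luminescence after One-Glo addition and a 30 min room-temperature incubation.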

[18] = tested on: estrogen-related receptor alpha (ERRalpha) with PGC-1alpha coactivator, human; experiment: qHTS assay to identify small molecule antagonists of the estrogen related receptor signaling pathway with the pleiotropic PPARgamma coactivator (PGC) (AID 1224821; calls by dose curve;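 further: series mostly up to about 46 µM; lower luminescence signal means antagonism of PGC/ERR signalling; nearly all actives have a fitted effect of over 50% in size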)
In short: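 Quantitative HTS for antagonism: PGC/ERR cells received compounds after 6 h attachment and were incubated 18 h at 37 C, with luminescence (One-Glo) as the endpoint.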

[19] = qHTS assay to identify small molecule antagonists of the estrogen related receptor signaling pathway with the pleiotropic PPARgamma coactivator (PGC) cell viability counter screen (AID 1224822; further: series mostly up to about 46 µM)
In short: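 PGC/ERR cells were seeded at 2,000 cells/well, rested 6 h at 37 C/5% CO2, then given compounds in DMSO by pin tool and incubated 17.5 h at 37 C. Viability came from CellTiter-Fluor fluorescence after 30 min.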

[20] = qHTS assay to identify small molecule agonists of the estrogen related receptor signaling pathway with the pleiotropic PPARgamma coactivator (PGC) (AID 1224823)
In short: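 Cell-based luciferase assay in the NTP-supplied PGC/ERR line, 2,000 cells/well; 18 h compound exposure at 37 C, luminescence after One-Glo.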

[21] = qHTS assay to identify small molecule phospholipidosis (PLD) inducers (AID 1259344; active means well fitted curve in the direction sought with a large enough effect; an effect the other way counts as inactive or inconclusive)
In short: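 HepG2 cells on collagen I, attached 4 h at 37 C, were co-treated with compound and LipidTOX Red dye for 24 h at 37 C, then fixed with paraformaldehyde plus Hoechst 33342 and imaged by high-content microscopy for phospholipid accumulation.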

[22] = molecular target: Nuclear receptor subfamily 1 group I member 2 (Rattus norvegicus) (UniProt Q9R1A7); experiment: Rat pregnane X receptor (rPXR) activation by small molecules, qHTS assay (AID 1346983); conditions: rPXR luciferase reporter cells, One-Glo luminescence, 24 h; max activation: active compounds read high; further: nearly all actives have a fitted effect of over 20% in size
In short: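 Cell-based rPXR luciferase reporter assay, 2,000 cells per well, rested 5hr at 37 C before compound addition in DMSO, then 24 hr at 37 C. One-Glo reagent was added and luminescence read after 30 min at room temperature.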

[23] = molecular target: Nuclear receptor subfamily 1 group I member 2 (Homo sapiens) (UniProt O75469); experiment: CYP3A4 induction through human pregnane X receptor (PXR) by small molecules, qHTS assay (AID 1346984); further: nearly all actives have a fitted effect of over 40% in size
In short: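 DPX-2 cells (HepG2 co-transfected with PXR and CYP3A4 promoter-luciferase) treated with compounds 24 h at 37C; luciferin-IPA CYP3A4 substrate 3uM final added for 3 h, then One-Glo; luminescence read. qHTS format.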

[24] = molecular target: Nuclear receptor subfamily 1 group I member 2 (Homo sapiens) (UniProt O75469); experiment: Human pregnane X receptor (PXR) activation by small molecules, qHTS assay (AID 1346985); further: nearly all actives have a fitted effect of over 40% in size
In short: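 DPX-2 cells (HepG2 co-transfected with a PXR response element and a CYP3A4-promoter luciferase construct) were seeded at 2,000 per well, rested 5 hr at 37C, then exposed to DMSO-dissolved compounds for 24 hr. Activation was read as luciferase luminescence.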
On the % scale 0 is the no-effect control and ±100 the full control effect.

Sequence of Estrogen receptor (Homo sapiens) (P03372 whole entry, looked up): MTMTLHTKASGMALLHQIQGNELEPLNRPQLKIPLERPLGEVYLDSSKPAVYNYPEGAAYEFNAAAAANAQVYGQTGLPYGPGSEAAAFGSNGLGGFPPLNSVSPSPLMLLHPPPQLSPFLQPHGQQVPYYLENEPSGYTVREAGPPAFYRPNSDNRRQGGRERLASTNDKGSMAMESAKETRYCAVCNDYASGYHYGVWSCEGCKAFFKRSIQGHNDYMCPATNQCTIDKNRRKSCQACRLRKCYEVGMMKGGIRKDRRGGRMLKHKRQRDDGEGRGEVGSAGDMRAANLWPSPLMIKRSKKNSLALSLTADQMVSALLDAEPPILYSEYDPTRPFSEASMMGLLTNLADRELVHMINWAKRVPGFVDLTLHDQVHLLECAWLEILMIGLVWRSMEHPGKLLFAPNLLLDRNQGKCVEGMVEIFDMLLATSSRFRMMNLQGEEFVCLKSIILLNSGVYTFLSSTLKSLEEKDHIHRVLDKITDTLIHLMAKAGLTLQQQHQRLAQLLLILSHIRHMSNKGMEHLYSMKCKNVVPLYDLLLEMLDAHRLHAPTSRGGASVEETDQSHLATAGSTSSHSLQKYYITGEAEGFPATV
Sequence of Androgen receptor (Homo sapiens) (P10275 whole entry, looked up): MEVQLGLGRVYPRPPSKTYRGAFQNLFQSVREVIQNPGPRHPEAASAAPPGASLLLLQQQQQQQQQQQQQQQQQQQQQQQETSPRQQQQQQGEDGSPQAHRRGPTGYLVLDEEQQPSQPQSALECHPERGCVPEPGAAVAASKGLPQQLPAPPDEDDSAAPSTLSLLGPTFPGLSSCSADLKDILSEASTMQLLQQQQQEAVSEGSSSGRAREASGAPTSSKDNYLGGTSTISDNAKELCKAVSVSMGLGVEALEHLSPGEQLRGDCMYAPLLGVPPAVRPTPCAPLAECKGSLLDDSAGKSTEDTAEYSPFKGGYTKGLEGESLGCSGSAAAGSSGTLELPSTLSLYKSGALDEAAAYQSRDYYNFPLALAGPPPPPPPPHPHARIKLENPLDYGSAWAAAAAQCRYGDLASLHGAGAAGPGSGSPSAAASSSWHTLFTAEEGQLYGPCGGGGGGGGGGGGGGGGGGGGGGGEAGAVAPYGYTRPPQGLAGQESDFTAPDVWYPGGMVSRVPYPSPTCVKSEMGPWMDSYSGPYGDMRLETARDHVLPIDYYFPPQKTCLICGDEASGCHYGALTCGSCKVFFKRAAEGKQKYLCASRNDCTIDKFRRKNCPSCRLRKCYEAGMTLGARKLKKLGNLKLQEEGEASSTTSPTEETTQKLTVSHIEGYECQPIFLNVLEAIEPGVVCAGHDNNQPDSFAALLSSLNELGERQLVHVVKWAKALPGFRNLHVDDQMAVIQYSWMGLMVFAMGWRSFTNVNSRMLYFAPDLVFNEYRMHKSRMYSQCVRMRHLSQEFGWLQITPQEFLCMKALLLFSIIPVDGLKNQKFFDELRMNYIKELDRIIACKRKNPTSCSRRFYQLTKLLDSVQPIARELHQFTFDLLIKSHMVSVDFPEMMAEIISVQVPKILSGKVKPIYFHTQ
Sequence of Peroxisome proliferator-activated receptor gamma (Homo sapiens) (P37231 whole entry, looked up): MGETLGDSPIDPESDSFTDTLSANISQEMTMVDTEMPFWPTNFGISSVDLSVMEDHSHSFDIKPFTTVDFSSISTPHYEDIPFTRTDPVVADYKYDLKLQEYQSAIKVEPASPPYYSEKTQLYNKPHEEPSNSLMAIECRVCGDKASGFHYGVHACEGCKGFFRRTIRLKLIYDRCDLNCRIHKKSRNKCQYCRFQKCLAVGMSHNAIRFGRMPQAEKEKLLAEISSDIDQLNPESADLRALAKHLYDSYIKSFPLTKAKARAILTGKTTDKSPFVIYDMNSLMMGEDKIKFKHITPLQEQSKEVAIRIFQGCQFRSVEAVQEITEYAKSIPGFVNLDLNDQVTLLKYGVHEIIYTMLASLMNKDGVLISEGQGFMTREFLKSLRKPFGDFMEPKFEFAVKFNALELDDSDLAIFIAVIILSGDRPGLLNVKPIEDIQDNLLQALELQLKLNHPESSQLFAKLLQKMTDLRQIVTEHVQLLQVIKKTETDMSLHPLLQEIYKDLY
Sequence of Aromatase (Homo sapiens) (P11511 whole entry, looked up): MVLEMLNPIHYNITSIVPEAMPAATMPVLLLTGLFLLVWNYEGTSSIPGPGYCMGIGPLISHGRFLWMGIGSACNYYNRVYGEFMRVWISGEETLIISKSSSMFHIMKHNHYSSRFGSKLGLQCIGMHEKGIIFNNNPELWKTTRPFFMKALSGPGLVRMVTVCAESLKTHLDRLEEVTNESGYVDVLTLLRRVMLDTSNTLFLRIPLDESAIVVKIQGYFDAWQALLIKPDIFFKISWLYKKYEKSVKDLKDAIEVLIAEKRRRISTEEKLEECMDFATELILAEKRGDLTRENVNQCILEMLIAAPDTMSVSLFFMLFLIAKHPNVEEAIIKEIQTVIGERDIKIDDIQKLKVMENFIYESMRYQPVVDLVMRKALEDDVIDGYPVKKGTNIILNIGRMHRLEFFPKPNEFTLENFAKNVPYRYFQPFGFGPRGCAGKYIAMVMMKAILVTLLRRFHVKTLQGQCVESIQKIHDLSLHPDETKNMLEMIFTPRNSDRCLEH
Sequence of Nuclear receptor subfamily 1 group I member 2 (Rattus norvegicus) (Q9R1A7 whole entry, looked up): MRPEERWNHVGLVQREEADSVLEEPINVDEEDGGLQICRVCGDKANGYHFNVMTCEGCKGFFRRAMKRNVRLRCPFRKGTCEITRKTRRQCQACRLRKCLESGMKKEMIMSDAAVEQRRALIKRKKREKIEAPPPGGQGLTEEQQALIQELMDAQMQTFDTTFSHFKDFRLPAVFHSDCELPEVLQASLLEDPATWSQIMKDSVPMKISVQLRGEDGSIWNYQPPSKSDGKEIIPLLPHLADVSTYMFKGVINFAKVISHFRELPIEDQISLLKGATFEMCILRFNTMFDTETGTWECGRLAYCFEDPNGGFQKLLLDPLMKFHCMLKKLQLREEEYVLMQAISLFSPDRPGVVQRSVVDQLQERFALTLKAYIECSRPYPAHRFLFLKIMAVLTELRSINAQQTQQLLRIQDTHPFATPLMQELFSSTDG
Sequence of Aryl hydrocarbon receptor (Homo sapiens) (P35869 whole entry, looked up): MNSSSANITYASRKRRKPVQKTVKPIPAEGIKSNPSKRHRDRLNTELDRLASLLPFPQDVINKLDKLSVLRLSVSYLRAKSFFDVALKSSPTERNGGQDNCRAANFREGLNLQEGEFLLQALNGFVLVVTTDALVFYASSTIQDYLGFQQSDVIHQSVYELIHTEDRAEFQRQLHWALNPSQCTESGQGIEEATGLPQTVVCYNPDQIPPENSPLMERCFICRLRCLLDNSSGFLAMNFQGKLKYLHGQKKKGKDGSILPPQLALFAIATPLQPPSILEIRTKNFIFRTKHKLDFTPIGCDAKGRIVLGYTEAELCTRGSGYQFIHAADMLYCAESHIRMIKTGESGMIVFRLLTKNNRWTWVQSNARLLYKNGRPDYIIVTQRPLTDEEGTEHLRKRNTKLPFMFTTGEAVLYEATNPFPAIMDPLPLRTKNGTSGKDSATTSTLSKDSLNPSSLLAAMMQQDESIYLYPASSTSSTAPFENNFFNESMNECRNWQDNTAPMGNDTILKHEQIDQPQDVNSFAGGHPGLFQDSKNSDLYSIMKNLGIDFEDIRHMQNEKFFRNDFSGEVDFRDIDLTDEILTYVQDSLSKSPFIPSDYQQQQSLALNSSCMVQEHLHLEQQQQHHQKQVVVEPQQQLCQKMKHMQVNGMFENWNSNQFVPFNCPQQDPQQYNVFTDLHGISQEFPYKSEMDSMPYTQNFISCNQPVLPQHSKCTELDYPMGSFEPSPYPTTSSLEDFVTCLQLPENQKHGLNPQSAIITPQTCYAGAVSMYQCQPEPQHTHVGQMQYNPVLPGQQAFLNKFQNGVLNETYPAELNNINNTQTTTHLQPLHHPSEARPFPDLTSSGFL

CCCCCN(C)CCC(O)(P(=O)(O)O)P(=O)(O)O
inactive: Potency [1] | Potency [2] | Potency [3] | Potency [4] | Potency [5] | Potency [6] | Potency [7] | Potency [8] | Potency [9] | Potency [10] | Potency (Aromatase (Homo sapiens)) | Potency [11] | Potency [12] | Potency [13] | Potency [14] | Potency [15] | Potency [16] | Potency [17] | Potency [18] | Potency [19] | Potency [20] | Potency [21] | max activation [22] -1.96% | Potency [23] | Potency [24]
